From PubChem BioAssay
Mcl1 Noxa PPI = disrupts binding of human Mcl-1 to Noxa peptide; AID 1022; Q07820; TR-FRET Mcl-1/Noxa peptide binding, 2 h; inhibition, % at 21.7 µM; 220,000 tested, 1.5% active;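 active = compounds that cut the protein-peptide binding signal by more than 50% relative to plate controls in a single-dose test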;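 note: His-tagged Mcl-1 with rhodamine Noxa BH3 peptide and terbium anti-His antibody; 0% = Mcl-1 plus Noxa peptide wells and 100% = peptide-only wells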
Target sequence (Q07820 whole entry, looked up): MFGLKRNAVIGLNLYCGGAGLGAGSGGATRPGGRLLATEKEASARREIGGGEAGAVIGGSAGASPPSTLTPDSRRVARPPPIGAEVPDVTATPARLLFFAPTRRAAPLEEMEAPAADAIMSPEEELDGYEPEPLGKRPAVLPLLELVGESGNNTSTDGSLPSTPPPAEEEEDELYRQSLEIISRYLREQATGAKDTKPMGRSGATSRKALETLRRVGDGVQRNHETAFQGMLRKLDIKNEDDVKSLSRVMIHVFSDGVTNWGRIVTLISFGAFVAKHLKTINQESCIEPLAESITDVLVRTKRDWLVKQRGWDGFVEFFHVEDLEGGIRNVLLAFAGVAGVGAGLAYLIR
GLD-1 RNA inh = GLD-1-TGE RNA interaction inhibition (C. elegans) | Q17339 | purified GLD-1 + fluorescein TGE RNA, fluorescence polarization | inhibition, % at 5.96 µM | 320,000 tested, 0.44% active | AID 2280;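 active = percent inhibition above a per-plate cutoff, the plate mean of test compounds plus 3 SD, cut at about 30% in these data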;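 note: 0% = DMSO wells with GLD-1 and probe and 100% = wells lacking GLD-1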
Mcl1-Bid inh = Mcl-1/Bid interaction inhibition | Q07820 | TR-FRET Mcl-1/Bid-Dy647 peptide binding, 1536-well | inhibition, % at 21.7 µM | 220,000 tested, 0.97% active;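 active = compounds that cut the binding signal by more than half at the single screening dose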;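 note: His-tagged Mcl-1 with europium anti-His antibody binding Bid BH3 peptide; 0% = Mcl-1 plus peptide wells and 100% = peptide-only wells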
BCLXL inh = Bcl-xL (human) inhibition. Q07817. GST-Bcl-xL / FITC-Bim BH3 peptide fluorescence polarization. inhibition, % at 10.9 µM. 320,000 tested, 0.7% active;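 active = inhibition above the mean of all tested compounds plus 3 SD, cutoff set per campaign, cut at about 30% in these data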;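 note: 0% = DMSO wells and 100% = unlabeled Bim-BH3 peptide competitor; inhibitors lower millipolarization by displacing the labeled peptide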
Bim-Mcl-1 = human Bim-Mcl-1 interaction inhibition; AID 1009; inhibition, % at 10 µM; Bead-based flow cytometry, Bim peptide-Mcl-1 binding; Q07820; 190,000 tested, 0.1% active; in the data active = inhibition above about 40%;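 note: 0% = no compound tracer wells and 100% = peptide blocker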
MCL1 BIM primary = inhibitors of human MCL1 binding to BIM-BH3 peptide. inhibition, % at 10.9 µM. GST-MCL1 / FITC-Bim-BH3 fluorescence polarization. Q07820. 320,000 tested, 0.68% active;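 active = inhibition above the mean inhibition of all tested compounds plus 3 SD, set per campaign, cut at about 40% in these data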;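 note: 0% = DMSO wells and 100% = unlabeled Bim-BH3 peptide control; higher means more loss of mP so more displacement of Bim peptide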
* hit, by the source's call; . = not tested or not shown. In the library only some 2.3% were active in any assay of this set; here they are far more common.

SMILES | Mcl1 Noxa PPI | GLD-1 RNA inh | Mcl1-Bid inh | BCLXL inh | Bim-Mcl-1 | MCL1 BIM primary
O=C(CSc1nc2ccccc2o1)N/N=C/c1ccc(O)c(O)c1 | 37 | 8 | -132 | 4 | . | 21
O=C(O)CC(SCc1ccc(C(=O)O)o1)C(=O)O (stereo unspecified) | 14 | 6 | 53* | 5 | -4 | 3
COCCCNC(=O)CN(c1ccc(F)cc1)S(=O)(=O)c1ccc2c(c1)OCCO2 | . | -2 | . | 6 | . | 4
Cc1ccc(C(C(=O)NC2CCCCC2)N(CCCN2CCOCC2)C(=O)c2snc(C(N)=O)c2N)cc1 (stereo unspecified) | . | 4 | . | 7 | . | 3
CC1OC(OCC2OC(Oc3c(-c4ccc(O)cc4)oc4cc(O)cc(O)c4c3=O)C(O)C(O)C2O)C(O)C(O)C1O (stereo unspecified) | 54* | 7 | -7 | 6 | 0 | 14
O=C(NC(=S)Nc1ccc(S(=O)(=O)N2CCCCC2)cc1)c1cccs1 | 1 | 1 | 96* | 4 | 0 | 16
CC(C)N1C(=S)SC(C)(C)C1n1oc(=O)n(-c2cccc(Cl)c2)c1=O (stereo unspecified) | 2 | 4 | -24 | 129* | -3 | 5
COCCn1cnc2c(c1=O)c1nc3ccccc3nc1n2/N=C/c1ccc(OC)c(OC)c1 | 51* | -3 | -8 | 8 | . | 13
C[C@H](CO)N1C[C@H](C)[C@@H](CN(C)S(C)(=O)=O)Oc2ccc(NC(=O)Nc3ccc4c(c3)OCO4)cc2C1=O | . | 4 | . | . | . | .
C=CCN1C(=O)[C@]2(c3ccccc31)C1CCCC=C1C(C#N)=C(N)C2(C#N)C#N (stereo partly specified) | 10 | -1 | -16 | -5 | -1 | -6
Cc1ccccc1C(=O)N=c1ccn(-c2nc3ccccc3nc2NS(=O)(=O)c2ccc(F)cc2)cc1 | . | 5 | . | 34* | . | 2
CCCC(=O)N(CCN1CCOCC1)c1nc2c(OC)ccc(OC)c2s1 | . | 4 | . | 4 | . | 1
COc1ccc(NC(=O)COC(=O)C2CC2)cc1S(=O)(=O)N1CCCCC1 | . | 2 | . | -8 | . | -13
O=C(Nc1ccc2c(c1)OCO2)c1cc2ncc(Br)cn2n1 | 58* | . | -58 | . | 3 | .
O=C1CCC(C(=O)Nc2ccccc2N2CCCC2)=NN1 | . | 4 | . | 9 | . | 16
COc1ccccc1NC(=O)c1cn(C)c(=O)c2cc(OC)c(OC)cc12 | 8 | 0 | 84* | 4 | -6 | 0
O=C1N/C(=N\N=C\c2ccc3ncccc3c2)SC1Cc1ccc(SC(F)F)cc1 (stereo unspecified) | 13 | -11 | 52* | 3 | -3 | 4
Cc1cc(C)nc(NC(=O)c2c(F)c(F)c(F)c(C(=O)Nc3cc(C)cc(C)n3)c2F)c1 | . | -1 | . | -1 | . | -5
CC(CCN1CCC(n2nccc2NC(=O)c2ccccc2Cl)CC1)c1ccccc1 (stereo unspecified) | . | -1 | . | 7 | . | 6
O=C(N=c1ccn(-c2nc3ccccc3nc2NS(=O)(=O)c2ccccc2)cc1)c1cccs1 | -238 | 15 | -274 | 17 | -2 | 17
Cc1cc(SCC(=O)N/N=C/c2ccc(O)c(O)c2)c(C)cc1Br | 61* | 11 | 23 | 3 | 1 | 29
CCOC(=O)[C@@H]1[C@H]2COc3cc(OC)ccc3[C@@H]2N2C(=O)N(c3ccccc3)C(=O)[C@@]12C | . | 4 | . | . | . | .
CCOC(=O)Cc1csc(-n2sc3ccccc3c2=O)n1 | 68* | -1 | -43 | -4 | -5 | 6
N#C/C(=C\c1ccccc1[N+](=O)[O-])C(=O)NC1CCCCC1 | -10 | 26 | 7 | 31* | -1 | 31
CC1SC(C)C(=O)N(CC(=O)Nc2ccc3c(c2)OCO3)C1=O (stereo unspecified) | 34 | -3 | -19 | 3 | -2 | 4
SMILES | Mcl1 Noxa PPI | GLD-1 RNA inh | Mcl1-Bid inh | BCLXL inh | Bim-Mcl-1 | MCL1 BIM primary
CCC1Cc2c(nc(N)c3c(N)nc(N4CCOCC4)c(C#N)c23)O1 (stereo unspecified) | 7 | 6 | -19 | 6 | 3 | 0
CC(c1ccccc1)N(C)C(=O)CSc1nnc(C2CC2)n1C1CC1 (stereo unspecified) | . | -2 | . | 0 | . | 6
O=C(COc1ncnc2cc([N+](=O)[O-])ccc12)NCc1ccc2c(c1)OCO2 | 60* | 8 | 12 | 3 | 6 | 9
Cc1noc(C)c1S(=O)(=O)NCc1ccc(CN(C)C)cc1 | . | 1 | . | 0 | . | -2
O=[N+]([O-])c1c(NCCCO)cc(Sc2nc3ccccc3s2)c2nonc12 | 50 | 11 | -39 | 44* | 5 | 60*
O=C(N/N=C/c1cc2c(c([N+](=O)[O-])c1)OCO2)c1ccncc1 | . | -9 | . | 4 | . | 8
CCOC(=O)Cc1csc(NC(=O)CSc2nnnn2-c2ccc(C)c(C)c2)n1 | -19 | 0 | 80* | 3 | -3 | 2
CCN(CC)C(=O)[C@H]1CC(CC(=O)NC(C)(C)C)C(=O)N2CCc3c([nH]c4ccccc34)[C@]12C (stereo partly specified) | . | 0 | . | . | . | .
CC(=O)Nc1ccc(C(=O)NC(CC(=O)O)c2ccc(Cl)cc2)cc1 (stereo unspecified) | -3 | 3 | 10 | 1 | 0 | -4
Cc1cnc(CNC(=O)CC2C(=O)NCCN2Cc2ccccc2C(F)(F)F)cn1 (stereo unspecified) | . | 27 | . | 35* | . | 37
COc1cccc(C2=Nc3cccc4cccc(c34)N2)c1 | 57* | 8 | 10 | 14 | -5 | 19
